# Screens as filed in PubChem BioAssay.
# KinaseGlo FLuc: Counterscreen for Luciferase (Kinase-Glo TM) Inhibition; 200,000 compounds, 0.28% hits; Kinase-Glo luciferase, ATP luminescence, 8 min; Luciferin 4-monooxygenase (Photuris pensylvanica), Q27757; Potency, µM (titrated, usually from 38.3 µM), most hits filed as inhibitors; also: nearly all actives have a fitted effect of over 60% in size
#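 Compound is pinned into ATP-containing buffer (10 uM ATP, imidazole pH 7.2, 7 mM MgCl2). Kinase-Glo luciferase reagent is then added. Light output is recorded following an 8-min room-temperature incubation.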
# NPC1 promoter act: qHTS Assay for NPC1 Promoter Activators. Huh7 NPC1 promoter luciferase reporter, 24 h. AID 485313, 2010. Potency, µM (series often up to 9.22 µM), most hits filed as activators. 320,000 compounds, 2.4% hits; also: nearly all actives have a fitted effect of over 60% in size
#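 Luminescence read-out of NPC1 promoter-driven luciferase in stably transfected Huh7 cells; compounds delivered in DMSO and left 24 h at 37C, 5% CO2, qHTS titration format.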
# ELG1 genotoxic: qHTS screen for small molecules that induce genotoxicity in human embryonic kidney (HEK293T) cells expressing luciferase-tagged ELG1 | HEK293T ELG1-luciferase reporter, luminescence, 16 h | 330,000 compounds, 1.3% hits | Potency, µM (doses to about 46 µM), most hits filed as activators; also: nearly all actives have a fitted effect of over 60% in size
#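 Reporter readout depends on ELG1 protein level, which increases with genetic stress. After 16 hr compound exposure at 37 °C, luciferase activity was quantified using ONE-Glo.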
# Rab9 promoter act: qHTS Assay for Rab9 Promoter Activators; Huh7 Rab9 promoter-luciferase reporter, luminescence, 24 h; 320,000 compounds, 2.8% hits; Potency, µM (doses to about 9.22 µM), actives largely listed as activators; also: nearly all actives have a fitted effect of over 60% in size
#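 Promoter activation is measured as luciferase luminescence in Huh7 cells stably transfected with a Rab9 promoter–luciferase construct, following 24 h compound exposure at 37 °C and 10 min reagent incubation at ambient temperature.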
# FLuc modulator: qHTS profiling assay for firefly luciferase inhibitor/activator using purifed enzyme and Km concentrations of substrates (counterscreen for miR-21 project) | Luciferin 4-monooxygenase (Photinus pyralis), P08659 | purified FLuc, Km substrates, luminescence inhibition | Potency, µM (titrated, usually from 57.5 µM), most hits filed as inhibitors | 360,000 compounds, 6.9% hits; also: nearly all actives have a fitted effect of over 55% in size
# Target sequence (P08659 whole entry, looked up): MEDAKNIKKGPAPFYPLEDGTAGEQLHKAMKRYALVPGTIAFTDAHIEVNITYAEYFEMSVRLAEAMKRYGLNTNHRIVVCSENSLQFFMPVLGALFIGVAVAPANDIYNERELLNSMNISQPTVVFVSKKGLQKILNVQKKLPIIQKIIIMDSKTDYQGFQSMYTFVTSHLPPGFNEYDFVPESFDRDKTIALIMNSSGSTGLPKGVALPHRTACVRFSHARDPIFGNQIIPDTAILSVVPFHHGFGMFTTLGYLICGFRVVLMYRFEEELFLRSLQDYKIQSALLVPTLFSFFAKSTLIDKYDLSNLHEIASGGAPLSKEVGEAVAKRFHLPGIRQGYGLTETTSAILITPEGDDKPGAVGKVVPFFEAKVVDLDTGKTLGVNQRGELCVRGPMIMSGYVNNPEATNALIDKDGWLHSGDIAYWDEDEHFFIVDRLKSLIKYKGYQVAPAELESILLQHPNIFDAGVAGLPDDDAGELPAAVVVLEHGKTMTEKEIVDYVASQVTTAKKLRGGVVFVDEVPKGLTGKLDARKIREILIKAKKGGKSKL
#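 Purified P. pyralis luciferase (10nM final) with 10uM D-luciferin and 10uM ATP (Km levels) in 50mM Tris acetate pH 7.5, 10mM Mg acetate, 0.01% Tween-20, 0.05% BSA; qHTS 6-point titration, ~60 µM downward; luminescence read.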
# SMN2 splice enh: qHTS Assay for Enhancers of SMN2 Splice Variant Expression; HEK293 SMN2-luciferase splicing reporter, luminescence, 30-36 h; Potency, µM (series often up to 46.1 µM), hits mostly activators; 210,000 compounds, 2.8% hits; AID 1458, 2008; also: nearly all actives have a fitted effect of over 55% in size
#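 HEK293 cells carry an SMN2 minigene-luciferase reporter in which exon 7 inclusion puts luciferase in frame. Cells were seeded at 2000 cells/well, attached for 10-12 hours, then exposed to compounds for 30-36 hours at 37C before ONE-Glo luminescence.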
# Numbers stand for hits; i = inactive; ? = inconclusive; nt = no result shown. The list is not random: actives were taken first. Their share in the collection is about 7.4%. Calls follow the shape of the dose curve; as a rule, active = well fitted curve in the direction sought with a large enough effect; inconclusive = small, poorly fitted or top-dose-only effect, or another doubt; inactive = no such curve, though single readings can be large; an effect the other way counts as inactive or inconclusive.
SMILES,KinaseGlo FLuc,NPC1 promoter act,ELG1 genotoxic,Rab9 promoter act,FLuc modulator,SMN2 splice enh
COc1ccc(C(=O)Nc2ccccc2C(=O)N/N=C/c2ccncc2)cc1OC,nt,2µM,i,?,0.24µM,nt
CC1CCc2c(sc3ncnc(SCC(=O)Nc4ccc(C(=O)O)cc4)c23)C1 (stereo not given),nt,i,i,i,?,nt
CC1(C(=O)OCc2cc(=O)n3cc(Br)ccc3n2)CC1(Cl)Cl (stereo not given),i,3.16µM,11.6µM,i,13.5µM,?
O=C(N/N=C/c1ccccn1)c1cc(-c2ccc(Br)cc2)nc2ccccc12,nt,i,?,i,5.36µM,nt
CCCOc1ccc(/C=C/C(=O)Nc2sc3c(c2C(=O)OCC)CCC(C)C3)cc1OC (stereo not given),nt,nt,nt,nt,i,i
Cc1cc(-c2ccccc2)nc(N2CCC(C(=O)NCc3ccccc3Cl)CC2)n1,i,i,?,i,i,28µM
COC(=O)c1c(-c2ccccc2OC)sc2ccccc12,nt,i,i,i,i,nt
COC(=O)c1ccc(OCc2cc(=O)n3ccsc3n2)cc1,i,?,i,?,?,14µM
COc1ccc(NC(=O)Cn2cc(S(=O)(=O)c3ccccc3)c(=O)c3cc(C)ccc32)cc1Cl,nt,nt,nt,nt,i,i
CC1CCc2c(sc(NC(=O)c3ccc(Cl)cc3Cl)c2C#N)C1 (stereo not given),nt,nt,nt,nt,i,i
CCOc1ccccc1C(=O)N1CCc2cc(OC)c(OC)cc2C1COc1ccc2c(C)cc(=O)oc2c1 (stereo not given),nt,nt,nt,nt,i,i
COc1cccc2sc3ccc(C#Cc4ccc(N)cc4)cc3c(=O)c12,nt,3.5µM,?,2.5µM,4.8µM,nt
N/C(=N\OC(=O)/C=C/c1ccccc1)c1ccccc1,?,?,8.2µM,?,1.5µM,nt
C[C@H](Cc1ccccc1)Nc1ncnc2c1ncn2[C@@H]1O[C@H](CO)[C@@H](O)[C@H]1O,nt,i,13µM,i,i,i
CCN(C(=O)c1c(C)oc2ncnc(N3CCCCC3)c12)c1cc(C)ccc1C,nt,nt,nt,nt,i,nt
O=C(N/N=C/c1cccc2nccnc12)c1ccccc1O,nt,i,i,i,10.7µM,nt
COc1ccc(CNCc2ccc(C(=O)O)s2)cc1,nt,nt,nt,nt,i,i
O=C(NNC1=NS(=O)(=O)c2ccccc21)c1ccccc1,nt,i,i,i,4.8µM,nt
CCCc1cc(C(=O)Nc2nccs2)cs1,i,1.8µM,1.3µM,1.3µM,1.9µM,4µM
c1ccc(CCn2nnc3ccccc32)cc1,nt,3.2µM,?,3.2µM,11µM,nt
COc1ccc(OC)c(/C=N/NC(=O)c2ccncc2)c1,nt,i,i,i,i,nt
Cc1ccc(C)c(CN2C(=O)c3ccccc3S(=O)c3ccc(C(=O)NCCc4ccc(Cl)cc4)cc32)c1 (stereo not given),nt,nt,nt,nt,i,i
O=[N+]([O-])c1ccc2sc(SCc3nc4ccccn4c3Br)nc2c1,i,i,i,i,i,i
COC(=O)c1ccccc1NC(=O)Nc1cc(C(C)(C)C)on1,nt,2µM,16.4µM,0.891µM,i,nt
Cc1cnc(NC(=O)c2cncc(Br)c2)s1,i,2.24µM,?,1.26µM,8.49µM,nt
SMILES,KinaseGlo FLuc,NPC1 promoter act,ELG1 genotoxic,Rab9 promoter act,FLuc modulator,SMN2 splice enh
O=C(Cc1cccs1)Nc1ccccc1NC(=O)Cc1cccs1,i,i,i,i,i,i
CC(C)Cc1ccc(/C=C/C(=O)N2CCCCC2)cc1,i,2.51µM,i,0.891µM,7.57µM,11.2µM
N#CC1CC(c2ccccc2)=NN1c1ccccc1[N+](=O)[O-] (stereo not given),i,?,?,3.5µM,12µM,22µM
COc1ccc(Nc2nc(-c3sc(C)nc3C)cs2)c(OC)c1,nt,i,i,i,?,nt
O=C(Nc1ccccc1C(=O)NC1CCCCC1)c1ccccc1,nt,i,?,i,i,nt
CCN1CCN(C(=O)c2cc(COc3ccc(C(C)=O)cc3OC)on2)CC1,nt,2.2µM,?,3.2µM,12µM,nt
O=C(N/N=C\c1cccnc1)c1ccc(Br)s1,nt,i,i,i,9.5µM,nt
O=C(CN1CCCCC1)Nc1nc(-c2ccccc2)cs1,nt,?,?,i,21µM,nt
COCCN(C(=O)COC(=O)Cc1coc2cc3c(cc12)CCC3)c1c(N)n(Cc2ccccc2)c(=O)[nH]c1=O,nt,i,i,i,24µM,nt
O=C1c2nc3cc(-c4ccco4)[nH]n3c(=O)c2CN1Cc1ccccc1,nt,i,i,i,?,nt
O=C(OCc1cc(=O)n2cc(Br)ccc2n1)C1COc2ccccc2O1 (stereo not given),i,i,i,i,i,i
Cn1ccnc1SCC(=O)Nc1ccc2nc(SCC(=O)NC3CC3)sc2c1,i,?,13µM,?,19µM,i
CC(=O)Nc1ccc(NC(=O)Nc2ccccc2C)cc1,i,i,i,i,?,nt
CCC(NC(=O)Nc1cc(OC)ccc1OC)c1c(-n2cccc2)sc2c1CCN(CC)C2 (stereo not given),nt,nt,nt,nt,i,nt
CS(=O)(=O)c1ccc(-c2csc(N3CCC(C(N)=O)CC3)n2)cc1,nt,nt,nt,nt,i,nt
CCNC(=O)NC(=O)C(C)OC(=O)CCCSc1nc2ccccc2s1 (stereo not given),i,i,i,i,i,i
Cc1ccc(OCC(=O)c2cc(C)n(-c3ccccc3)c2C)c([N+](=O)[O-])n1,i,i,i,i,19µM,i
COc1ccc(CNC(=O)c2nn(-c3ccccc3C)nc2CO)cc1,nt,nt,nt,nt,i,i
Cc1c(OCC(=O)N(C)C)ccc2c3c(c(=O)oc12)CCCCC3,i,i,i,i,i,i
Cc1ccccc1N=Nc1c(C)[nH]n(-c2ccccc2)c1=O,i,i,i,i,?,nt
CC1CC1C(=O)OCc1cc(=O)n2cc(Br)ccc2n1 (stereo not given),i,2.51µM,?,3.55µM,9.53µM,i
Cc1ccc2nc(NC(=O)C3CC3C)sc2c1 (stereo not given),nt,1.1µM,i,?,5.4µM,nt
CCN(C(=O)C1CCCN(c2ncnc3c2nc2n3CCCCC2)C1)c1cccc(C)c1 (stereo not given),nt,nt,nt,nt,i,nt
COc1cc2c(cc1OC)C(c1ccc(Cl)cc1)N(c1cccc(C#N)c1)C(=O)C2 (stereo not given),nt,nt,nt,nt,i,i
Cc1ccc2occ(CC(=O)Nc3ccc(S(=O)(=O)N4CCC(C)CC4)cc3)c2c1,nt,nt,nt,nt,i,i
SMILES,KinaseGlo FLuc,NPC1 promoter act,ELG1 genotoxic,Rab9 promoter act,FLuc modulator,SMN2 splice enh
Cc1ccc(C)c(-c2csc(N/N=C/c3ccco3)n2)c1,i,i,i,i,i,i
S=C(c1ccc(-c2ccccc2Cl)o1)N1CCCCC1,i,2.8µM,?,3.5µM,5.4µM,13µM
COc1cccc(OC)c1C(=O)Nc1ccc2c(c1)Cc1ccccc1-2,nt,i,i,?,?,nt
Cc1cc(N/N=C/c2cccc(Br)c2)nc2ccccc12,i,3.2µM,?,?,4.8µM,13µM
COc1ccc(-c2csc(NC3OC(=O)c4c3ccc(OC)c4OC)n2)cc1OC (stereo not given),nt,i,i,i,i,nt
NC(=O)COc1ccccc1,nt,i,i,i,i,nt
